Measured values: PubChem BioAssay AID743286 (National Center for Advancing Translational Sciences (NCATS), 2014)
The campaign covered roughly 1,100 compounds. About 340 (31%) were called active. Another 40% or so got no clear call; they are omitted. Calls come from the whole dose curve; as a rule, active = well fitted inhibition curve with a large enough effect; inconclusive = small, poorly fitted or top-dose-only effect; inactive = flat fitted curve, though single readings scatter. Not all results are given here. Entries that show only a call come without a potency.
Note: nearly all actives have a fitted effect of over 65% in size.
Potency is the fitted concentration of half-maximal effect.

Each compound was assayed against Phosphatidylinositol 5-phosphate 4-kinase type-2 alpha (Homo sapiens) (UniProt P48426) (assay: qHTS for Inhibitors of PI5P4K: Confirmation in Primary Assay). Settings: PI5P4Kalpha enzyme, ADP-Glo luminescence, 60 min; series mostly up to 76.9 µM.
Chain of Phosphatidylinositol 5-phosphate 4-kinase type-2 alpha (Homo sapiens) (P48426 whole entry, looked up): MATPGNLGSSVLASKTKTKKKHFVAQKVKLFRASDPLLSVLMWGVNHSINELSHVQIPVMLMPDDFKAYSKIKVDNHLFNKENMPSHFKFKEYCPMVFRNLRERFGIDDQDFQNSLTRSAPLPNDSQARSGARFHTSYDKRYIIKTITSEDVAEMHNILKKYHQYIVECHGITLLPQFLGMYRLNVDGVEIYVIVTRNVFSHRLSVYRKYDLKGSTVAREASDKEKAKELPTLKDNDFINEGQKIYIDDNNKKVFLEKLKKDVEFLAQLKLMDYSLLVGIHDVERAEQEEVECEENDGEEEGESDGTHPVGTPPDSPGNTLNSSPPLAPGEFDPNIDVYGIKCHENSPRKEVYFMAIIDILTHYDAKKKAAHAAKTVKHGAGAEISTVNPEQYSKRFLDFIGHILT
Summary of the method: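 Human PI5P4Kα activity was measured as ADP generation using ADP-Glo luminescence. Reactions ran 60 minutes at room temperature with 5 microM ATP in buffered conditions at pH 7.4 containing 5% DMSO.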
With `O=C(c1ccccc1)c1ccc2nc(-c3ccco3)c(-c3ccco3)nc2c1` the Potency was 4.47 µM (active).
For `Cc1ccc(-c2cc(C(=O)O)c3cc(Br)ccc3n2)o1`, the Potency was 25.1 µM (active).
`N#Cc1cc(-c2ccccc2)nn1-c1ccccc1` was tested, and the Potency was 10 µM (active).
For `COc1ccc(C(CNC(=O)c2ccc(OCc3cscn3)cc2)N2CCCC2)cc1` (stereo unspecified), the Potency was “inactive”.
For `O=C(NCC1CC1)c1ccc(Nc2nc3ccc(Br)cc3[nH]2)cc1`, the Potency was “inactive”.
In the case of `COc1ccc(Cl)cc1S(=O)(=O)NCCCn1ccnc1`, the Potency is reported as “inactive”.
With `CCCNC(=O)CSc1nnc(-c2ccco2)n1C` the Potency was “inactive”.
For `CCc1nnc(NC(=O)c2cc(-c3ccco3)nc3ccccc23)s1`, the Potency was 3.55 µM (active).
In the case of `O=C1NN=C2CCCCCC12` (stereo unspecified), the Potency is reported as “inactive”.
`CCN(CC)C(=O)c1[nH]cnc1C(=O)Nc1ccc(OC)cc1` was tested, and the Potency was “inactive”.
With `O=C(Nc1cc(S(=O)(=O)N2CCOCC2)ccc1O)c1ccc(NS(=O)(=O)c2ccc(Cl)s2)cc1` the Potency was 20 µM (active).
In the case of `COc1cccc2c1C(=O)C[C@]1(CCCC[C@@H]1C)O2`, the Potency is reported as “inactive”.
`NC(=O)C1CCN(c2cc(Cl)nc(N)n2)CC1` was tested, and the Potency was “inactive”.
`NC(=O)C1CCN(CC(=O)Nc2ccc3c(c2)OCCO3)CC1` was tested, and the Potency was “inactive”.
`CCN(CC)C(=O)COC(=O)c1cc(-c2ccco2)nc2ccccc12` was tested, and the Potency was 12.6 µM (active).
For `COc1ccc(CCNC(=O)C2CC(c3cccc(F)c3)=NO2)cc1` (stereo unspecified), the Potency was “inactive”.
`O=C(Nc1ccc(Cl)cc1)Nc1ccccc1CC[N+](=O)[O-]` was tested, and the Potency was “inactive”.
`CC1CCCCC1NC(=O)COC(=O)c1c2c(nc3ccccc13)/C(=C\c1ccco1)CC2` (stereo unspecified) was tested, and the Potency was 1.26 µM (active).
`NS(=O)(=O)c1cccc(NC(=O)CSc2nnnn2-c2ccccc2)c1` was tested, and the Potency was “inactive”.
With `CN(C)C(=O)c1ccc(NC(=O)COC(=O)C2=COCCO2)cc1` the Potency was “inactive”.
With `COc1ccc(S(=O)(=O)Nc2ccc3c(c2)CCC3)cc1` the Potency was “inactive”.
For `Cc1cc(C)cc(NC(=O)Cn2nnc(C(=O)NCc3ccc(F)cc3)c2N)c1`, the Potency was “inactive”.
With `CCOC(=O)C1CCCN(C(=O)c2ccc(F)c(C)c2)CC1` (stereo unspecified) the Potency was “inactive”.
In the case of `Cc1cccc(C)c1NC(=O)C(c1ccccc1)n1c(=O)c(-c2ccco2)nc2ccccc21` (stereo unspecified), the Potency is reported as “inactive”.
In the case of `Cc1ccc(C(CCN(Cc2ccccc2)C(=O)c2ccco2)c2ccco2)cc1` (stereo unspecified), the Potency is reported as 14.1 µM (active).
With `Cc1sc2ncnc(NC(C)C(=O)O)c2c1C` (stereo unspecified) the Potency was 3.98 µM (active).
For `N#Cc1c(SCC(=O)Nc2nncs2)sc2c(O)cc(=O)[nH]c12`, the Potency was 8.91 µM (active).
`Cc1ccc(C(c2nnnn2CS(=O)(=O)c2ccc(C)cc2)N2CCC(C)CC2)cc1` (stereo unspecified) was tested, and the Potency was “inactive”.
For `COc1ccc(C(=O)NC(CCSC)C(=O)N2CCCCCC2)cc1` (stereo unspecified), the Potency was “inactive”.
With `Fc1cccc(Cc2c(-c3ccco3)nc3ccc(Cl)cn23)c1` the Potency was “inactive”.
With `O=C(CSc1nc2[nH]c(=O)cc(O)c2s1)Nc1ccc(Cl)c(C(F)(F)F)c1` the Potency was “inactive”.
`CC(C)Sc1nc(N2CCOCC2)c2c(c1C#N)CC(C)(C)N(C)C2` was tested, and the Potency was “inactive”.
`Cc1cc(NC(=O)CN2CCN(C)CC2)no1` was tested, and the Potency was “inactive”.
With `Cc1ccc(CNC(=O)CSc2ncccn2)cc1` the Potency was “inactive”.
For `NC(=O)c1c(NC(=O)c2cc3ccccc3o2)sc2c1CCC2`, the Potency was 31.6 µM (active).
For `CCn1nc(CC(=O)Nc2nnc(CC(=O)N3CCOCC3)s2)c2ccccc2c1=O`, the Potency was “inactive”.
For `COc1cc(C(=O)Nc2scc(-c3ccc(C)cc3)c2C(=O)O)cc(OC)c1OC`, the Potency was 3.55 µM (active).
In the case of `COc1ccccc1N1CCN(C(=O)c2ccc(C(C)(C)C)cc2)CC1`, the Potency is reported as “inactive”.
For `COc1ccc(S(=O)(=O)N(C(=O)c2ccco2)c2cc3sc(=O)oc3c3ccccc23)cc1`, the Potency was “inactive”.
`Cc1ccc(C(c2cc(Cl)c3cccnc3c2O)N2CCN(C)CC2)cc1` (stereo unspecified) was tested, and the Potency was 15.8 µM (active).
In the case of `COc1ccc(S(=O)(=O)N2CCN(C(=O)c3cc4c(s3)CCC4)CC2)cc1`, the Potency is reported as 7.08 µM (active).
With `O=C(NC(c1ccc(Cl)cc1)c1cc(Cl)c2cccnc2c1O)c1cccnc1` (stereo unspecified) the Potency was 22.4 µM (active).
For `COC(=O)Cc1c(C)nc2nc(-c3ccc(C)cc3)[nH]n2c1=O`, the Potency was 6.31 µM (active).
For `CC(C)(C)NC(=O)C(c1ccc(C#N)cc1)n1c(=O)c(-c2ccco2)nc2ccccc21` (stereo unspecified), the Potency was “inactive”.
For `N#CC1=C2SCN(c3ccc(F)cc3)CN2C(=O)CC1c1cccc(F)c1` (stereo unspecified), the Potency was 20 µM (active).
`Nc1nc(N)c2cc(S(=O)(=O)c3cccc(C(F)(F)F)c3)ccc2n1` was tested, and the Potency was “inactive”.
`N#CC1=C2SCN(c3ccccc3)CN2C(=O)CC1c1ccccc1Cl` (stereo unspecified) was tested, and the Potency was 25.1 µM (active).
For `CC(=O)c1cccc(NC(=O)c2cc(-c3ccco3)nc3ccccc23)c1`, the Potency was “inactive”.
In the case of `COCCNC(=O)c1cc(-c2ccccc2)sc1N`, the Potency is reported as “inactive”.
In the case of `NS(=O)(=O)c1ccc(CCNC(=O)c2ccc3nccnc3c2)cc1`, the Potency is reported as 14.1 µM (active).
`COc1cccc(C2CC(=O)N3CN(c4cccc(Cl)c4C)CSC3=C2C#N)c1OC` (stereo unspecified) was tested, and the Potency was 39.8 µM (active).
For `COCCN(CC(=O)NCC1CCCO1)C(=O)CCC(=O)Nc1ccccn1` (stereo unspecified), the Potency was “inactive”.
For `CN(CC(=O)Nc1c(Cl)cccc1Cl)C(=O)c1cccc(-n2cccc2)c1`, the Potency was 14.1 µM (active).
`O=C(c1ccc(OCCN2CCCCC2)cc1)c1c(-c2ccc(O)cc2)sc2cc(O)ccc12` was tested, and the Potency was “inactive”.
With `CCOc1ccc(Cl)cc1S(=O)(=O)n1cnc2ccccc21` the Potency was “inactive”.
In the case of `COc1ccccc1Cc1c(-c2ccco2)nc2cc(C)c(Br)c(C)n12`, the Potency is reported as “inactive”.
For `CCN1CCN(Cc2ccc(NC(=O)c3ccc(C)c(NC(=O)c4cc(-c5ccc(Br)cc5)n[nH]4)c3)cc2C(F)(F)F)CC1`, the Potency was 28.2 µM (active).
`Cc1ccc(C)c(C2=NNC(=NCc3ccccc3)SC2)c1` was tested, and the Potency was “inactive”.
For `CCn1c(CC(=O)Nc2ccccc2F)nnc1SCC(=O)NC1CCCCC1`, the Potency was “inactive”.
`Cc1ccc(N(C(=O)CNC(=O)c2ccco2)C(C(=O)NC2CCCC2)c2cccnc2)c(C)c1` (stereo unspecified) was tested, and the Potency was “inactive”.
In the case of `COc1ccccc1NC(=O)CSc1sc2c(O)cc(=O)[nH]c2c1C#N`, the Potency is reported as 10 µM (active).
In the case of `Cc1c(C(=O)O)sc2ncnc(N3CCCCC3C)c12` (stereo unspecified), the Potency is reported as 10 µM (active).
With `COc1cc(C(=O)Nc2scc(-c3ccc(Br)cc3)c2C(=O)O)cc(OC)c1OC` the Potency was 5.62 µM (active).
`CCCCC1Cc2[nH][nH]c(=O)c2C(c2ccc(F)cc2)O1` (stereo unspecified) was tested, and the Potency was “inactive”.
With `O=C(c1ccc(Br)cc1)c1cc2ccc(O)cc2oc1=O` the Potency was 11.2 µM (active).
With `O=C(Nc1nnc(SCc2ccc(Cl)cc2)s1)c1ccco1` the Potency was “inactive”.
